Screens: PubChem, Broad Institute
IDE exosite FP = exo-site inhibitors of human IDE, primary screen, biochemical, fluorescence anisotropy, probe displacement. purified IDE, FL-6b probe fluorescence polarization; stronger effect = lower value. z-score at 20 µM. actives 6.3% (n = 17,000);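 active means z-score of -3 or lower, meaning strong loss of probe binding signal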;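 further: His-tagged human IDE residues 42-1019 made in E. coli with 30 nM FL-6b probe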
Target sequence (P14735 42-1019 limits assumed): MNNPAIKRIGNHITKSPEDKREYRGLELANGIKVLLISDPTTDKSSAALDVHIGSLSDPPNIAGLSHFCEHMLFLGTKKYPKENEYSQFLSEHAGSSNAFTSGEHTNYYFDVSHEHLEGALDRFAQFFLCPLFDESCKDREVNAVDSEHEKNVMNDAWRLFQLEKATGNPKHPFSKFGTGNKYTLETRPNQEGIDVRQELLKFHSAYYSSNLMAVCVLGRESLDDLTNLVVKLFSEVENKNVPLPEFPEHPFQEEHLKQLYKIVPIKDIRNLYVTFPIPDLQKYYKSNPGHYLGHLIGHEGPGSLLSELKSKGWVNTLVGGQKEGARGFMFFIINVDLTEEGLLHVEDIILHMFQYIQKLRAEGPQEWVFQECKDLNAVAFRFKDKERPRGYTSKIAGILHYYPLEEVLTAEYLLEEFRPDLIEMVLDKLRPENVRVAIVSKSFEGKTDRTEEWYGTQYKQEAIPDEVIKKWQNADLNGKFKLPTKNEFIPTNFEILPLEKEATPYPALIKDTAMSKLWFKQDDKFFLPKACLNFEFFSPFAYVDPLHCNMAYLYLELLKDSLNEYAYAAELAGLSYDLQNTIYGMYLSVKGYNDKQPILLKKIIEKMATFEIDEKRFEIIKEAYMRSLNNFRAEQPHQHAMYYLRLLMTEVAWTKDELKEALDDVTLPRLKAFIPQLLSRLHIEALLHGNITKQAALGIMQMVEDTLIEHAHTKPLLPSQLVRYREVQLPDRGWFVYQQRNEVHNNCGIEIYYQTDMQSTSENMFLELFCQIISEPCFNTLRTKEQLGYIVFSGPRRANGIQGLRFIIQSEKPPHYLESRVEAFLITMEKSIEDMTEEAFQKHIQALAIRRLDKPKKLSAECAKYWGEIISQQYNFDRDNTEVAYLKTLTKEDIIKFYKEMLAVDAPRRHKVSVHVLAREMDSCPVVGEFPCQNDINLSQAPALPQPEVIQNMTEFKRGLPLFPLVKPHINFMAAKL
Each line names hits and unclear results; the compound was inactive in the other large screens; ! = not confirmed by another sample. The entries come from a sample that favours hits as a whole.

COCC(=O)N1CC(=O)N2[C@H](CO)[C@@H](c3ccc(C#CCc4ccccc4)cc3)[C@@H]2C1	none
O=C(c1ccccc1)N1CC(=O)N2[C@H](CO)[C@H](c3ccc(/C=C/c4ccccc4)cc3)[C@H]2C1	IDE exosite FP -8.4
CC(C)NC(=O)N1CCCCN2[C@H](C1)[C@H](c1ccc(Br)cc1)[C@@H]2CO	none
CCCC#Cc1ccc([C@@H]2[C@@H](CO)N3CCCCN(Cc4cncnc4)C[C@H]23)cc1	none
CC(=O)N1CCCCN2[C@H](CO)[C@@H](c3ccc(-c4cccc(C)c4)cc3)[C@H]2C1	IDE exosite FP -5.7
CCC(=O)N1CCCCN2[C@@H](CO)[C@H](c3ccc(C#CCOC)cc3)[C@@H]2C1	none
COc1ccc(-c2ccc([C@H]3[C@@H](C#N)N[C@@H]3CO)cc2)cc1	none
OC[C@H]1[C@@H](c2ccc(-c3ccc(F)cc3)cc2)[C@@H]2CN(Cc3cccnc3)CCCCN12	none
C[C@@H]1CN([C@@H](C)CO)C(=O)c2ccccc2-c2ccccc2CO[C@@H]1CN(C)S(=O)(=O)c1cn(C)cn1	none
O=C(c1cccc(F)c1)N1CC(=O)N2[C@H](CO)[C@@H](c3ccc(C#Cc4ccc(F)cc4)cc3)[C@H]2C1	none
CC(=O)N1CCCCN2[C@H](CO)[C@H](c3ccc(-c4ccc(C)cc4)cc3)[C@@H]2C1	none
COc1ccccc1NC(=O)N1[C@H](CO)[C@H](c2ccccc2)[C@@H]1C#N	none
CN1C(=O)c2cc(NC(=O)c3cscn3)ccc2OC[C@@H]2O[C@@H](CC(=O)N3CCOCC3)CC[C@H]21	none
Cc1cccc(-c2ccc([C@H]3[C@@H](CO)N4CCCCN(C(=O)c5cccnc5)C[C@H]34)cc2)c1	IDE exosite FP -17
O=S(=O)(c1cccs1)N1CCCCN2[C@H](C1)[C@H](c1ccc(/C=C/c3ccccc3)cc1)[C@@H]2CO	none
CCC(=O)N1CC2(C1)[C@H](c1ccccc1)[C@H](CO)N2CC1CC1	none
O=C(C1CCOCC1)N1CC(=O)N2[C@H](CO)[C@@H](c3ccc(C#CCc4ccccc4)cc3)[C@@H]2C1	none
O=C(CN1CCOCC1)N1CCCCN2[C@H](CO)[C@@H](c3ccc(C#Cc4ccccc4F)cc3)[C@@H]2C1	none
N#Cc1ccc(-c2ccc([C@@H]3[C@@H]4CN(S(=O)(=O)Cc5ccccc5)C[C@H]3N4)cc2)cc1	none
O=C(Nc1ccccc1)N1CCCCN2[C@H](C1)[C@H](c1ccc(C#Cc3cccnc3)cc1)[C@@H]2CO	none
Cc1noc(C)c1S(=O)(=O)Nc1ccc2c(c1)C(=O)N([C@@H](C)CO)C[C@@H](C)[C@@H](CN(C)Cc1ccc(C(=O)O)cc1)OCCCC[C@@H](C)O2	none
COc1ccccc1CN1C[C@@H]2N[C@H](C1)C2c1ccc(-c2ccc(C#N)cc2)cc1 (some centres not stated)	none
O=C(C1CCC1)N1CC(=O)N2[C@H](C1)[C@H](c1ccc(-c3ccccc3F)cc1)[C@@H]2CO	none
O=C(C1CCOCC1)N1CC(=O)N2[C@H](CO)[C@H](c3ccc(-c4ccccc4F)cc3)[C@@H]2C1	none
CC(C)NC(=O)N1CC(=O)N2[C@H](C1)[C@H](c1ccc(/C=C/c3ccccc3)cc1)[C@@H]2CO	IDE exosite FP -3.8
CO[C@@H]1CN(C)C(=O)c2cc(NC(=O)c3ccc(Oc4ccccc4)cc3)ccc2OC[C@H](C)NC[C@H]1C	IDE exosite FP -7.6
CN(C)C(=O)c1cccc(-c2ccc(C3[C@@H]4CN(Cc5nccs5)C[C@H]3N4)cc2)c1 (some centres not stated)	IDE exosite FP -3.2!
COc1ccc2c3c(n(C)c2c1)[C@@H](CO)N(C(=O)C1CCOCC1)CC31CN(C(=O)Nc2cccc(F)c2)C1	none
C[C@@H]1CN([C@@H](C)CO)C(=O)c2c(c3ccccc3n2C)-c2ccccc2CO[C@H]1CN(C)C(=O)Nc1ccccc1C(F)(F)F	none
CO[C@H]1CC[C@H]2CCOc3c(C#N)cccc3C(=O)N(C)CCCC(=O)N(C)C[C@H]1O2	none
O=C(NC[C@@H]1N[C@@H](CO)[C@H]1c1ccccc1)c1ccccc1F	none
COc1ccccc1-c1ccc(C2[C@H]3CNC[C@@H]2N3Cc2nccs2)cc1 (some centres not stated)	none
O=C(C1CCOCC1)N1CC(=O)N2[C@H](CO)[C@@H](c3ccc(-c4ccccc4F)cc3)[C@@H]2C1	IDE exosite FP -4.8
O=C(CC1CC1)N1CC(=O)N2[C@H](CO)[C@@H](c3ccc(-c4cccnc4)cc3)[C@@H]2C1	none
C[C@@H]1CN([C@@H](C)CO)C(=O)c2cc(NS(=O)(=O)c3ccccc3)ccc2O[C@@H](C)CCCCO[C@@H]1CN(C)C(=O)C1CCCCC1	none
CC(C)CC#Cc1ccc([C@H]2[C@H](CO)N3CCCCN(S(=O)(=O)c4ccc(F)cc4)C[C@@H]23)cc1	none
OC[C@@H]1[C@H](c2ccc(/C=C/c3ccccc3)cc2)[C@H]2CN(Cc3cccnc3)CCCCN12	IDE exosite FP -5.4
COc1cccc(-c2ccc([C@@H]3[C@@H](CO)N4CCCCN(C(=O)c5ccc(F)cc5)C[C@@H]34)cc2)c1	none
CC(C)NC(=O)Nc1ccc2c(c1)C(=O)N([C@@H](C)CO)C[C@H](C)[C@H](CN(C)C(=O)C1CCCCC1)OCCCC[C@@H](C)O2	none
O=C(C1CC1)N1CC(=O)N2[C@@H](CO)[C@H](c3ccc(C#CCc4ccccc4)cc3)[C@@H]2C1	none
